From PubChem BioAssay AID687038 (Broad Institute, 2013)
Activity calls are given as the source filed them.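 The calls were made as follows: active = curve showing a falling signal whose half-maximal concentration is at most twice the top valid dose; inconclusive = flat curve with a moderate drop, or an unreliable fit; inactive = the rest.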

Experiment: miR-21 levels after miR-122 inhibitor treatment, dose response, selectivity assay for miR-122 inhibitor project, cell-based, Huh7, RT-qPCR, dry powder (AID 687038)
Settings: Huh7 miR-21 levels, qRT-PCR, 48 h; series mostly up to 35 µM

outcome, inactive:
C[C@H]1CN([C@@H](C)CO)C(=O)c2cc(-c3ccc(C#N)cc3)cnc2O[C@H]1CN(C)C(=O)Nc1ccc(C(F)(F)F)cc1
CCN(CC)C(=O)c1cccc(NC(=O)c2ccc(Cl)cc2Cl)c1
C[C@H]1CN([C@@H](C)CO)C(=O)c2cc(C#Cc3ccccc3F)cnc2O[C@H]1CN(C)C(=O)C1CCCCC1
CCOC(=O)N1CCC(NC(=O)c2ccc3nc(N4CCC(C)CC4)sc3c2)CC1
CCCCN(CCCC)C(=O)CN(C)S(=O)(=O)c1ccc2c(c1)n(C)c(=O)c(=O)n2C
COCC(=O)N(C)C[C@H]1Oc2cc(C#Cc3cccnc3)ccc2S(=O)(=O)N([C@@H](C)CO)C[C@H]1C
COc1ccc(-c2cnc3c(c2)C(=O)N([C@@H](C)CO)C[C@H](C)[C@H](CN(C)S(=O)(=O)c2ccc(OC)cc2)O3)cc1
C[C@H](CO)N1C[C@H](C)[C@@H](CN(C)C(=O)C2CCOCC2)Oc2cc(C#Cc3ccncc3)ccc2S1(=O)=O
C[C@@H]1CN([C@@H](C)CO)S(=O)(=O)c2ccc(C#Cc3ccncc3)cc2O[C@@H]1CN(C)C(=O)C1CCOCC1
O=C(NCc1ccccc1Cl)c1ccc(CNc2c(NC3CCCCC3)c(=O)c2=O)cc1
O=C(CNCCC1=CCCCC1)Nc1ccccc1N1CCCCCC1
CCn1cc(C(=O)O)c(=O)c2cc(F)c(N3CCNCC3)nc21
CCCC#Cc1ccc2c(c1)O[C@H](CN(C)C(=O)COC)[C@H](C)CN([C@@H](C)CO)S2(=O)=O
